Calls of active or inactive are those of the source. How the source made its calls: active means hit-call score of the fitted dose curve at least 0.9, where 1 is the maximum; inactive means score below 0.9.
Tests used:
Conditions in all cases: mRNA level, 48 h; actives raise or lower the signal
[1] = read-out: CFLAR gene, CFLAR (gene 8837); assay: LTEA_HepaRG_CFLAR: Life Technologies and Expression Analysis (LTEA) Assay for CFLAR gene using HepaRG (AID 2283455)
In short: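 Differentiated HepaRG cells in serum-free induction medium were exposed 48 h in duplicate to eight half-log concentrations up to 100 uM in 0.5% DMSO; mRNA measured by TaqMan qRT-PCR, normalized to ACTB, GAPDH, POLR2A; bidirectional fitting versus DMSO.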

[2] = read-out: Forkhead box O1 (FOXO1), FOXO1 (gene 2308); assay: LTEA_HepaRG_FOXO1: Life Technologies and Expression Analysis (LTEA) Assay for Forkhead box O1 (FOXO1) using HepaRG (AID 2283456)
In short: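 Differentiated HepaRG cells, in serum-free induction medium with 0.5% DMSO, exposed 48 h in duplicate to 8-point half-log series from 100 uM. FOXO1 mRNA measured by TaqMan qRT-PCR, normalized to ACTB, GAPDH, POLR2A; bidirectional fit versus DMSO.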

[3] = read-out: growth arrest and DNA damage 45 (GADD45A), GADD45A (gene 1647); assay: LTEA_HepaRG_GADD45A: Life Technologies and Expression Analysis (LTEA) Assay for growth arrest and DNA damage 45 (GADD45A) using HepaRG (AID 2283458)
In short: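 Differentiated HepaRG cells were exposed in duplicate for 48 h in serum-free induction medium to 8-point half-log concentrations up to 100 uM in 0.5% DMSO. GADD45A mRNA was measured by TaqMan qRT-PCR, normalized to ACTB, GAPDH and POLR2A, with bidirectional fitting versus DMSO.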

[4] = read-out: Forkhead box O3 (FOXO3), FOXO3 (gene 2309); assay: LTEA_HepaRG_FOXO3: Life Technologies and Expression Analysis (LTEA) Assay for Forkhead box O3 (FOXO3) using HepaRG (AID 2283459)
In short: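 Differentiated human HepaRG cells, 48 h post-plating, exposed in duplicate for 48 h in serum-free induction medium; 8-point half-log series from 100 uM in 0.5% DMSO. FOXO3 mRNA by TaqMan qRT-PCR, normalized to ACTB/GAPDH/POLR2A; bidirectional fit versus DMSO.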

[5] = read-out: growth arrest and DNA damage 45 (GADD45B), GADD45B (gene 4616); assay: LTEA_HepaRG_GADD45B: Life Technologies and Expression Analysis (LTEA) Assay for growth arrest and DNA damage 45 (GADD45B) using HepaRG (AID 2283461)
In short: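 Human HepaRG monolayers receive chemicals for 48 h at eight half-log concentrations, highest 100 uM, in 0.5% DMSO. Expression is measured by TaqMan qRT-PCR and normalized to ACTB, GAPDH and POLR2A.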

[6] = read-out: ABC Transporter (ABCC3), ABCC3 (gene 8714); assay: LTEA_HepaRG_ABCC3: Life Technologies and Expression Analysis (LTEA) Assay for ABC Transporter (ABCC3) using HepaRG (AID 2283462)
In short: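 Transcriptional change of ABCC3 in HepaRG after 48 h treatment, determined by qRT-PCR normalized to endogenous controls. Concentrations spanned eight half-log steps to 100 uM in 0.5% DMSO.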

[7] = read-out: ABC Transporter (ABCC2), ABCC2 (gene 1244); assay: LTEA_HepaRG_ABCC2: Life Technologies and Expression Analysis (LTEA) Assay for ABC Transporter (ABCC2) using HepaRG (AID 2283464)
In short: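 After plating and 48 h culture, HepaRG medium is replaced with serum-free induction medium and chemicals are added (8 concentrations, max 100 uM, 0.5% DMSO) for 48 h. Total RNA then undergoes qRT-PCR for ABCC2 with housekeeping normalization.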

[8] = read-out: Peroxisomal acyl-coenzyme A oxidase 1 (ACOX1) gene, ACOX1 (gene 51); assay: LTEA_HepaRG_ACOX1: Life Technologies and Expression Analysis (LTEA) Assay for Peroxisomal acyl-coenzyme A oxidase 1 (ACOX1) gene using HepaRG (AID 2283467)
In short: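 HepaRG cells, plated 48 h then switched to serum-free induction medium, were exposed in duplicate for 48 h to 8-point half-log concentrations up to 100 uM in 0.5% DMSO. ACOX1 mRNA was measured by qRT-PCR, normalized to ACTB/GAPDH/POLR2A, and fitted bidirectionally versus DMSO.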

[9] = read-out: Alkaline Phosphatase, Placental (ALPP) gene, ALPP (gene 250); assay: LTEA_HepaRG_ALPP: Life Technologies and Expression Analysis (LTEA) Assay for Alkaline Phosphatase, Placental (ALPP) gene using HepaRG (AID 2283468)
In short: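 Using human liver HepaRG cells, chemicals are tested in duplicate over 48 h at half-log concentrations topping at 100 uM; phenobarbital 1 mM serves as induction control. ALPP mRNA change by qRT-PCR, bidirectional fit against vehicle.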

[10] = read-out: Bcl-2 (BAD) gene, BAD (gene 572); assay: LTEA_HepaRG_BAD: Life Technologies and Expression Analysis (LTEA) Assay for Bcl-2 (BAD) gene using HepaRG (AID 2283469)
In short: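 Differentiated HepaRG cells were exposed in duplicate in 0.5% DMSO for 48 h to eight-point half-log concentrations up to 100 uM. BAD mRNA was measured by Fluidigm TaqMan qRT-PCR, normalized to ACTB, GAPDH and POLR2A, and fitted bidirectionally against DMSO.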

[11] = read-out: Alpha-fetoprotein (AFP) gene, AFP (gene 174); assay: LTEA_HepaRG_AFP: Life Technologies and Expression Analysis (LTEA) Assay for Alpha-fetoprotein (AFP) gene using HepaRG (AID 2283472)
In short: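 Human HepaRG cells plated 48 h, then switched to serum-free induction medium and exposed in duplicate for 48 h to 8-point half-log series from 100 uM in 0.5% DMSO. AFP mRNA by qRT-PCR, normalized to ACTB, GAPDH, POLR2A; bidirectional fit versus DMSO.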

[12] = read-out: BCL2L11 (gene 10018); assay: LTEA_HepaRG_BCL2L11: Life Technologies and Expression Analysis (LTEA) Assay for Bcl-2 (BCL2L11) gene using HepaRG (AID 2283473)
In short: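 Human hepatic HepaRG cultures are treated 48 h with test chemicals (maximum 100 uM, 0.5% DMSO vehicle). Expression of BCL2L11 is measured by qRT-PCR against ACTB, GAPDH and POLR2A, with activity in either direction scored relative to vehicle.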

[13] = read-out: Apolipoprotein A-V (APOA5) gene, APOA5 (gene 116519); assay: LTEA_HepaRG_APOA5: Life Technologies and Expression Analysis (LTEA) Assay for Apolipoprotein A-V (APOA5) gene using HepaRG (AID 2283474)
In short: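 Concentration-response of APOA5 expression in HepaRG: eight half-log doses to 100 uM, 48 h, qRT-PCR normalized to ACTB/GAPDH/POLR2A, bidirectional fitting with 0.5% DMSO as baseline.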

[14] = read-out: ABC Transporter (ABCB11), ABCB11 (gene 8647); assay: LTEA_HepaRG_ABCB11: Life Technologies and Expression Analysis (LTEA) Assay for ABC Transporter (ABCB11) using HepaRG (AID 2283463)
In short: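 Differentiated human HepaRG cells in serum-free induction medium, dosed in duplicate for 48 h. Eight-point half-log series from 100 uM in 0.5% DMSO; ABCB11 mRNA by qRT-PCR, normalized to ACTB, GAPDH, POLR2A, fitted bidirectionally versus DMSO.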

[15] = read-out: Bcl-2 (BAX) gene, BAX (gene 581); assay: LTEA_HepaRG_BAX: Life Technologies and Expression Analysis (LTEA) Assay for Bcl-2 (BAX) gene using HepaRG (AID 2283470)
In short: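 Differentiated human HepaRG cells, plated 48 h then switched to serum-free induction medium, were exposed 48 h to 8 half-log concentrations up to 100 uM in 0.5% DMSO; BAX mRNA measured by qRT-PCR, normalized to ACTB, GAPDH, POLR2A.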

[16] = read-out: adenosine kinase (ADK) gene, ADK (gene 132); assay: LTEA_HepaRG_ADK: Life Technologies and Expression Analysis (LTEA) Assay for adenosine kinase (ADK) gene using HepaRG (AID 2283471)
In short: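 Read-out is ADK transcript level measured by qRT-PCR and normalised to three housekeeping genes. Cells are human HepaRG, dosed for 48 h at up to 100 uM in 0.5% DMSO. Gain or loss of signal is fitted against DMSO controls.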

[17] = read-out: Broad substrate specificity ATP-binding cassette transporter ABCG2 (Homo sapiens) (UniProt Q9UNQ0); assay: LTEA_HepaRG_ABCG2: Life Technologies and Expression Analysis (LTEA) Assay for ABC Transporter (ABCG2) using HepaRG (AID 2283465)
In short: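 Differentiated HepaRG cells were exposed for 48 h in serum-free induction medium to 8 half-log concentrations, top 100 uM, in 0.5% DMSO. ABCG2 mRNA was measured by qRT-PCR, normalized to ACTB, GAPDH and POLR2A, with bidirectional fitting versus DMSO.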

[18] = read-out: ATP-citrate lyase (ACLY), ACLY (gene 47); assay: LTEA_HepaRG_ACLY: Life Technologies and Expression Analysis (LTEA) Assay for ATP-citrate lyase (ACLY) using HepaRG (AID 2283466)
In short: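 Differentiated HepaRG cells exposed 48 h in serum-free induction medium to eight half-log concentrations up to 100 uM in 0.5% DMSO, duplicates. Transcript measured by Fluidigm TaqMan qRT-PCR, normalized to ACTB, GAPDH, POLR2A; bidirectional fit versus DMSO.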

Measured: AC50

Broad substrate specificity ATP-binding cassette transporter ABCG2 (Homo sapiens), sequence (Q9UNQ0 whole entry, looked up): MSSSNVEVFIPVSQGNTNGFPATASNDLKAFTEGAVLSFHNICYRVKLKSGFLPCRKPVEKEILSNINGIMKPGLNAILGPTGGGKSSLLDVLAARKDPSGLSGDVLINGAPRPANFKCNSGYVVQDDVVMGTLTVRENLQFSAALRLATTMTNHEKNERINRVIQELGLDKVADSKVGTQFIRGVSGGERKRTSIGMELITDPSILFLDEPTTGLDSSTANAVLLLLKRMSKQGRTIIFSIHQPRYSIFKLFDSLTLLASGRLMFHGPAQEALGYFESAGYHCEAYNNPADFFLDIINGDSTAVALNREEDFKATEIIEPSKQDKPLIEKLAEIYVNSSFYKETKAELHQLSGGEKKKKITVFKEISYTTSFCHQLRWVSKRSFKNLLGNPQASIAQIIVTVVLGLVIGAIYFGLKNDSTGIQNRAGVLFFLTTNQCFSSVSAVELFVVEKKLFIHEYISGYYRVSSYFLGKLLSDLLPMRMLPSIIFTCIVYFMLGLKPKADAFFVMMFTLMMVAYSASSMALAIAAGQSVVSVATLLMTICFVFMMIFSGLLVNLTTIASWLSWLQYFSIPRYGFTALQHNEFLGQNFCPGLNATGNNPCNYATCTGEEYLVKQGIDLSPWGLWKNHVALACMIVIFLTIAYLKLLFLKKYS

ClC(Cl)=C(c1ccc(Cl)cc1)c1ccc(Cl)cc1
inactive: [1] | [2] | [4] | [5] | [6] | [8] | [9] | [10] | [11] | [12] | [13]
active: [3] 0.0693 µM | [7] 10.8 µM

Nc1ccc(-c2ccc(N)cc2)cc1
inactive: [1] | [2] | [3] | [4] | [5] | [6] | [7] | [8] | [9] | [11] | [12] | [13]
active: [14] 3.77 µM

CCOP(=S)(OCC)SCSC(C)(C)C
active: [11] 29.5 µM
inactive: [1] | [2] | [3] | [4] | [6] | [7] | [8] | [9] | [15] | [16] | [12] | [13]

CN(C)CCO
inactive: [1] | [2] | [3] | [4] | [6] | [14] | [7] | [17] | [8] | [9] | [11] | [12] | [13]

Oc1ccc(Cl)cc1Cl
inactive: [1] | [2] | [3] | [5] | [6] | [7] | [18] | [8] | [9] | [11] | [12] | [13]

CC(c1ccc(O)cc1)(c1ccc(O)cc1)c1ccc(O)cc1
active: [1] 64.5 µM | [2] 73.5 µM | [4] 70.9 µM | [7] 81 µM | [18] 61.6 µM | [8] 70.5 µM | [9] 0.895 µM | [12] 82.2 µM
inactive: [3] | [6] | [15] | [11] | [13]

CC(C)C(=O)OCC(C)(C)C(OC(=O)C(C)C)C(C)C (centres undefined)
inactive: [1] | [2] | [3] | [4] | [6] | [7] | [18] | [8] | [9] | [10] | [11] | [12] | [13]

ClC1=C(Cl)[C@]2(Cl)[C@@H]3[C@@H]4C[C@@H]([C@H]5O[C@@H]45)[C@@H]3[C@@]1(Cl)C2(Cl)Cl
active: [4] 0.0321 µM | [7] 4.03 µM | [18] 0.033 µM | [8] 0.0311 µM | [16] 0.0386 µM | [11] 0.0145 µM
inactive: [1] | [2] | [3] | [6] | [9] | [15] | [12] | [13]

From PubChem BioAssay (EPA / NIEHS)
